Rows were chosen to be rich in hits. Some 8% of all compounds tested hit in one or more screens of this group.
KB-V1 cytotox: qHTS assay for MDR1-selective chemotherapeutics: Primary screen using the drug-selected MDR subline cells KB-V1. KB-V1 MDR cells viability, CellTiter-Glo, 72 h. Potency, µM (highest dose often 46.1 µM), hits mostly cytotoxic. 400,000 compounds, 3.4% hits. AID 1347076, 2019; also: nearly all actives have a fitted effect of over 60% in size
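KB-V1, DMEM (no phenol red) + 10% FBS; cpd pin-transferred, titration series; 72 h, 37 degrees C; CellTiter-Glo, luminescence. Data normalized, curve-fit.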
HT1080 IDH1KD tx: qHTS for induction of synthetic lethality in tumor cells producing 2HG: qHTS for the HT-1080-IDH1KD cell line | HT-1080 IDH1 knockdown viability, ATP luminescence, 48 h | Potency, µM (titrated, usually from 46.1 µM), actives largely listed as cytotoxic | 360,000 compounds, 2% hits | AID 686971, 2013
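IDH1KD HT-1080 cells, 750/well, RPMI + 5% FBS; compound pinned after 2 h settling; 48 h, 37 °C; CellTiter-Glo luminescence; % activity normalised to DMSO and no-cell wells; curves fitted, classed by r2 and efficacy.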
MCF10A rereplic: A quantitative high throughput screen for small molecules that induce DNA re-replication in MCF 10a normal breast cells. MCF 10A DNA re-replication, Hoechst nuclear intensity, 48 h. Potency, µM (series often up to 46.1 µM), actives largely listed as activators. 350,000 compounds, 2.9% hits. AID 624296, 2012; also: nearly all actives have a fitted effect of over 50% in size
KB-3-1 tox: qHTS assay for MDR1-selective chemotherapeutics: Primary screen using the parental adenocarcinoma cell KB-3-1. KB-3-1 viability, CellTiter-Glo ATP luminescence, 72 h. Potency, µM (doses to about 46.1 µM), actives largely listed as cytotoxic. 400,000 compounds, 1.4% hits. AID 1347075, 2019; also: nearly all actives have a fitted effect of over 60% in size
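Multi-concentration cytotoxicity screen in KB-3-1 cells grown in DMEM lacking phenol red with 10% FBS. After 72 h at 37 °C with compound, ATP-dependent luminescence was recorded.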
HT1080NT lethal: qHTS for induction of synthetic lethality in tumor cells producing 2HG: qHTS for the HT-1080-NT fibrosarcoma cell line; HT-1080-NT fibrosarcoma viability, CellTiter-Glo ATP luminescence, 48 h; Potency, µM (titrated, usually from 46.1 µM), usual class: cytotoxic; 360,000 compounds, 1.6% hits; AID 686970, 2013;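 also: NT is the 2HG producing partner of a matched IDH1 knockdown line; nearly all actives have a fitted effect of over 55% in size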
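Compounds were tested in concentration-response format on HT-1080-NT cells for 48 hours at 37 degrees C. Cell viability came from CellTiter-Glo luminescence; curves were classified by r2, response magnitude and activity.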
SW480 rerep: A quantitative high throughput screen for small molecules that induce DNA re-replication in SW480 colon adenocarcinoma cells | SW480 DNA re-replication, Hoechst DNA content imaging, 48 h | Potency, µM (series often up to 46.1 µM), actives largely listed as activators | 340,000 compounds, 1.8% hits; also: nearly all actives have a fitted effect of over 55% in size
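Treated cells incubate 48 hr (37 C, 5% CO2), are stained 40 min with Hoechst, and nuclear fluorescence is enumerated; a rise in nuclei with high DNA signal marks re-replication.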
Hits are given with their value; n = inactive; u = inconclusive; x = no result given; [ ] = remark or other dose. Calls follow the shape of the dose curve; as a rule, active = well fitted curve in the direction sought with a large enough effect; inconclusive = small, poorly fitted or top-dose-only effect, or another doubt; inactive = no such curve, though single readings can be large; an effect the other way counts as inactive or inconclusive.

SMILES | KB-V1 cytotox | HT1080 IDH1KD tx | MCF10A rereplic | KB-3-1 tox | HT1080NT lethal | SW480 rerep
CCC(Cc1ccccc1)NS(=O)(=O)c1csc(C(N)=O)c1 (centres undefined) | n | n | u | n | n | n
O=C(Nc1cccc(NC(=O)c2ccccc2)n1)c1ccccc1 | u | n | u | n | n | n
O=C(c1cccc(Cl)c1)c1nn(-c2ccccc2)c(=O)cc1C(F)(F)F | 23.1µM | u | n | u | u | n
CCN(CC)S(=O)(=O)c1ccc(-c2cc(C(=O)OC)sc2C(F)(F)F)cc1 | n | n | n | n | n | n
O=[N+]([O-])c1ccc(C2=NN(CCO)C(=Nc3ccc(OC(F)(F)F)cc3)SC2)cc1 | n | 14.6µM | n | n | u | u
Cc1ccc(NC(=O)COS(=O)c2ccc(C)cc2)cc1 (centres undefined) | n | n | n | n | n | n
COc1cc(C(=O)Nc2nc(C)c(Cc3ccc4c(c3)OCO4)s2)cc(OC)c1OC | 1.46µM | 4.61µM | 2.59µM | n | 4.11µM | 5.8µM
CCOCCCNC(=O)c1c(N)n(-c2ccc3c(c2)OCO3)c2nc3ccccc3nc12 | n | n | 23µM | n | n | 9.2µM
COc1ccc(Nc2cc(C)c3ccc(O)cc3n2)cc1 | u | n | u | n | n | u
COC(=O)c1cc2c(ccn2-c2ccc(F)cc2)n1C(C)C | n | n | u | n | n | n
CCc1nc2c(OCc3ccccc3)cccn2c1N(C)C(=O)COc1ccccc1 | n | n | x | n | n | x
O=C(/C=C/c1ccccc1)N1CCC(c2ccccc2)C1 (centres undefined) | 21µM | n | n | n | n | n
O=C(COC(=O)CNC(=O)C1CCCCC1)Nc1ccc2c(c1)OCCO2 | n | n | n | n | n | n
COc1cc(OC)cc(C(=O)NNC(=O)c2nn(C)c(=O)c3ccccc23)c1 | 13µM | n | n | u | n | n
Cc1cccc(C)c1OCC(O)CN1CCC(CN2C(=O)c3cccc4cccc(c34)C2=O)CC1 (centres undefined) | u | n | u | 21µM | n | u
CCCCn1c(SCc2ccc(C(=O)OC)o2)nc2cc(S(N)(=O)=O)ccc21 | u | n[9.24 µM] | n | 18µM | u | n
CCOC(=O)c1cc2c(=O)n3cccc(C)c3nc2n(CCOC)c1=NC(C)=O | u | n | 3.66µM | n | n | 5.8µM
NC(=O)c1cc(Cl)ccc1OCC(=O)N1CCCc2ccccc21 | n | n | n | n | n | n
CC(C)N(C(=O)c1sc2cc([N+](=O)[O-])ccc2c1Cl)C(C)C | 21µM | n | n | n | n | n
Cc1ccccc1-c1ccnc2c(-c3ccc(F)cc3)c(C)nn12 | n | x | x | n | x | x
CC(C)CCn1c(=O)c2ccccc2n2c(CN3CCCC3)nnc12 | n | n | n | n | n | n
CC(NC(=O)Cc1cccs1)c1ccncc1 (centres undefined) | n | n | u | n | n | n
COc1ccc(C(NC(=O)c2cc(OC)ccc2OC)c2ccccc2)cc1 (centres undefined) | 8.2µM | u | u | u | u | u
CS(=O)(=O)N1N=C(c2ccc(Br)cc2)CC1c1ccc2c(c1)OCO2 (centres undefined) | 16.4µM | n | n | n | n | n
CN[C@H]1CCc2cc(OC)c(OC)c(OC)c2-c2ccc(N(C)CC(OC)OC)c(=O)cc21 | u | u | n | 2.6µM | 4.1µM | u
SMILES | KB-V1 cytotox | HT1080 IDH1KD tx | MCF10A rereplic | KB-3-1 tox | HT1080NT lethal | SW480 rerep
N#Cc1sc2nc(-c3ccccc3)cc(C(F)(F)F)c2c1N | n | n | n | n | n | 2.91µM
COc1ccc(NC(=O)C2CCN(S(=O)(=O)c3ccc4[nH]c5c(c4c3)CCCCC5)CC2)cc1 | n | x | x | n | x | x
Cc1cccc(C)c1NC(=O)C1(C)CSCC(=O)N1Cc1cccs1 (centres undefined) | n | n | x | n | n | x
O=C(O)C1C2C=CC(C2)C1C(=O)NCCC1=CCCCC1 (centres undefined) | n | n | u | n | n | n
O=C(O)CSc1cc(NS(=O)(=O)c2ccc(Cl)cc2)c2ccccc2c1O | u | 26µM | 23µM | u | u | u
COc1ccc(Nc2ccc3c(c2)=NC2(CCCCC2)[N+]=3[O-])cc1 | u | u | 13µM | 14.6µM | u | 3.98µM
CCCNC(=O)c1c(N)n(-c2cc(OC)cc(OC)c2)c2nc3ccccc3nc12 | n | n | 16µM | n | n | 9.2µM
CCN(CC)S(=O)(=O)c1cc(C(=O)Oc2cccc(-c3cnc4ccccc4n3)c2)ccc1Br | n | n | n | n | n | n
COc1ccccc1CNC(=O)C1CC2Cn3c(nc4cc(C)c(C)cc43)C2N1C (centres undefined) | n | n | n | 13µM | n | n
Cc1nc2ccccc2c(=O)n1/N=C/c1c(O)ccc2ccccc12 | n | u | n | n | u | 2.91µM
CCOc1ccc(C(=O)Nc2ccc(NC(=O)c3ccco3)c(Cl)c2)cc1Cl | n | n | u | u | n | u
CC(C)=CC(=O)OCC(=O)NC1CCCc2ccccc21 (centres undefined) | n | n | n | n | n | n
CCN1CCn2c3c(c4cc(Cl)ccc42)CCCC31 (centres undefined) | n | u | n | n | n | n
CCOc1ccc(Nc2nc(N)nc(CN3CCN(c4ccccc4F)CC3)n2)cc1 | u | n | u | n | n | n
CN(CC(=O)Nc1ccccc1Cl)C(=O)c1cccc(S(=O)(=O)N2CCN(c3ccccc3)CC2)c1 | n | n | n | n | n | n
CCC1(C)Cc2ccccc2-c2nc(SCC(N)=O)[nH]c(=O)c21 (centres undefined) | n | n | n | n | n | n
O=C1CSC(c2cn(-c3ccccc3)nc2-c2ccccc2)N1Cc1ccco1 (centres undefined) | u | u | 20.6µM | u | u | n
O=C(Nc1ccccc1)c1ccc(-c2ccc([N+](=O)[O-])cc2)o1 | n | n | 23.1µM | u | n | n
CCOC(=O)C1CCN(CC(=O)c2c(C)[nH]c3cc(C)ccc23)CC1 | n | n | n | n | n | n
CCC(C(=O)Nc1ccccc1F)n1nc(C)c2c(C)n(-c3ccccc3)nc2c1=O (centres undefined) | n | n | n | n | n | 29µM
CCOc1cc(CNCCCN2CCOCC2)ccc1OCC(=O)Nc1cccc2ccccc12 | n | 11µM | n | n | 10µM | u
COc1ccccc1C1=NN(C(=S)Nc2ccccc2)C(c2ccco2)C1 (centres undefined) | 15µM | n | n | u | n | u

Bioassay records (PubChem)
